Results: PubChem BioAssay (Tox21)
Records with an inconclusive call do not appear. Where a call stands in place of a potency, no number is given. Calls of active or inactive are those of the source. The call rests on the fitted dose curve; in most records, active means well fitted cell-killing curve with a large enough effect in the repeat runs; inconclusive means weak or mixed curves, or effect the other way; inactive means no such curve, though single readings can be large or run the other way.

Assay: qHTS assay to identify small molecule agonists of the farnesoid-X-receptor (FXR) signaling pathway - cell viability counter screen (AID 743218); further: nearly all actives have a fitted effect of over 45% in size
Conditions: FXR-bla HEK293T viability, CellTiter-Glo luminescence, 16 h; series mostly up to 62.6 µM
Source text: U.S. Tox21 Program National Center for Advancing Translational Sciences [NCATS] NIH Chemical Genomics Center [NCGC] U.S. Environmental Protection Agency [EPA] National Institutes of Environmental Health Sciences [NIEHS] National Toxicology Program [NTP] U.S. Food and Drug Administration [FDA] Tox21 Assay Overview: The farnesoid-X-receptor (FXR), a nuclear hormone receptor, is highly expressed in liver, intestine, kidney and adrenal cortex. Natural ligands of FXR are the bile acids (Cholic acid, Chenodeoxy cholic acid etc). FXR is an important regulator of diverse metabolic pathways, including the bile acid homeostasis, lipid and glucose metabolisms. FXR regulates the expression of target genes by binding either as a monomer or as a heterodimer with the retinoid X receptor (RXR). Numerous studies have reported that FXR exerts protective function during cholestasis, diabetes, liver regeneration, and cancer. To identify compounds that activate FXR signaling, GeneBLAzer FXR-UAS-bla HEK 293T cell line (Invitrogen, Carlsbad, CA) containing a beta-lactamase reporter gene under the control of a UAS response element was used to screen the Tox21 10K compound library. The cytotoxicity of the Tox21 compound library against the FXR-bla cell line was tested in parallel by measuring the cell viability using CellTiter-Glo assay in the same wells.
Tox21 Assay Protocol Summary: FXR-bla cells were dispensed at 5000 cells/5uL/well in 1536-well black wall/clear bottom plates using a Multidrop Combi (Thermo Fisher Scientific, Waltham, MA) dispenser. After the assay plates were incubated at 37 C and 5% CO2 for 5 h, 23 nL of compounds dissolved in DMSO, positive controls or DMSO only was transferred to the assay plate by a Pintool station (Kalypsys, San Diego, CA). The assay plates were incubated at 37C for 16 h. After 1 uL of LiveBLAzerTM B/G FRET substrate was added using a Bioraptr Flying Reagent Dispenser (FRD) workstation (Beckman Coulter, Indianapolis, IN), the plates were incubated at room temperature for 2 h, and fluorescence intensity was measured by an Envision plate reader (PerkinElmer, Shelton, CT). For cell viability readout that measures cytotoxicity, 4uL/well of CellTiter-Glo reagent was added into the assay plates using a Bioraptr FRD. After 30 min incubation at room temperature, the luminescence intensity in the plates was measured using a ViewLux plate reader (PerkinElmer).

| SMILES | Potency | viability change, negative = cytotoxic |
| --- | --- | --- |
| C=COCCOCCOC=C | inactive |  |
| CN(C)CCCNCCC#N | inactive |  |
| FC(F)(F)/C(=N\OCC1OCCO1)c1ccc(Cl)cc1 | inactive |  |
| NC(=O)NNC(N)=O | inactive |  |
| CCCCCCCCCCCCCCCC(=O)NCCO | inactive |  |
| Cn1c(=O)c2c(ncn2CC2OCCO2)n(C)c1=O | inactive |  |
| CC1=NN(c2ccc(S(=O)(=O)O)cc2)C(=O)C1N=Nc1ccccc1 (stereo not given) | inactive |  |
| CCOC(=O)OCC/C(SC(=O)OCC)=C(\C)N(C=O)Cc1cnc(C)nc1N | inactive |  |
| CCOC(=O)CCc1ccccc1 | inactive |  |
| Cc1ccc(S(=O)(=O)NC(=O)NC2CCCCCCC2)cc1 | inactive |  |
| CC1=CC[C@H](CC=O)C1(C)C | inactive |  |
| CCOC(=O)C(=O)c1csc(NC=O)n1 | inactive |  |
| NCCc1ccn[nH]1 | inactive |  |
| CCN(CCC#N)c1ccccc1 | inactive |  |
| CC(Cl)COP(=O)(OCC(C)Cl)OCC(C)Cl (stereo not given) | inactive |  |
| Nc1ccc(C(=O)OCC(O)CO)cc1 (stereo not given) | inactive |  |
| CO[Si](CCCCl)(OC)OC | inactive |  |
| C=CCOCC(O)CCl (stereo not given) | inactive |  |
| CC(C)(C)c1ccc(C=O)cc1 | inactive |  |
| Nc1nc(=O)n([C@@H]2O[C@H](CO)[C@@H](O)[C@@H]2F)cc1I | inactive |  |

| SMILES | Potency | viability change, negative = cytotoxic |
| --- | --- | --- |
| SCCSCCS | inactive |  |
| CCCCCCCC/C=C\CCCCCCCC(=O)OC[C@@H](O)[C@H]1OC[C@H](O)[C@H]1O | inactive |  |
| O=C(O)c1ccccc1C(=O)OCc1ccccc1 | inactive |  |
| C[C@H]1O[C@H](O[C@H]2[C@H](O)[C@@H](O)[C@@H](O[C@H]3[C@H](O)[C@@H](O)[C@H](O)O[C@@H]3CO)O[C@@H]2CO)[C@H](O)[C@@H](O)[C@@H]1N[C@H]1C=C(CO)[C@@H](O)[C@H](O)[C@H]1O | inactive |  |
| COc1cccc2sc(N)nc12 | inactive |  |
| O=c1[nH]c(=O)c2[nH]c(=O)[nH]c2[nH]1 |  | 18.5% [at 13.2 µM] (inactive) |
| CCOC(=O)CC(CC(=O)OCC)(OC(C)=O)C(=O)OCC | inactive |  |
| NS(=O)(=O)c1ccccc1OC(F)(F)F | inactive |  |
| COc1cc2c(Nc3ccc(Br)cc3F)ncnc2cc1OCC1CCN(C)CC1 | inactive |  |
| Cc1nc(C)nc(N2C[C@@H](C)N(c3ccnc([C@@H](C)O)n3)[C@@H](C)C2)n1 | inactive |  |
| CC(C)(CO)[C@@H](O)C(=O)NCCCO | inactive |  |
| O=C(/C=C/c1ccccc1)NCCO | inactive |  |
| CO/N=C(/C(=O)N[C@@H]1C(=O)N2C(C(=O)O)=C(Cn3nnc(C)n3)CS[C@H]12)c1csc(N)n1 | inactive |  |
| CC(=O)/C=C/c1ccco1 | inactive |  |
| Cc1cc(C)cc([N+](=O)[O-])c1 | inactive |  |
| O=c1cc(O)c(Cl)c[nH]1 | inactive |  |
| O=C(O)c1c(Cl)ccc(Cl)c1Cl | inactive |  |
| Cc1ccc2c(c1)c1c3n2CCNC3CCC1 (stereo not given) | inactive |  |
| CC(C)CCO | inactive |  |
| CCCCC(=O)N(C)C | inactive |  |
